Screening data from PubChem BioAssay.
TRPML1 blocker – inhibitors of human TRPML1 channel | TRPML1-inducible cells, Ca2+ dye fluorescence, FDSS; active compounds read low; inhibition of EC80 agonist-evoked calcium signal | hit rate 0.02% among 390,000 | AID 624415 | activity change, negative = inhibition, % (test concentration not listed); in the data active = activity change below about -50%; inconclusive = between about -30% and that limit;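 note: stimulus is agonist 54-4 at its EC80 concentration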
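Tet-induced TRPML1-DL cells loaded with Ca8 no-wash calcium dye were read kinetically on FDSS. Compound addition was followed by EC80 agonist 54-4 (4 uM final); inhibition was read over 110 s.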
D3 ag – agonists of human D3 dopamine receptor. P35462. D3R DiscoveRx beta-arrestin cells, luminescence, 90 min. max activation, %. hit rate 0.58% among 410,000; in the data active = max activation above about 30%
Target sequence (P35462 whole entry, looked up): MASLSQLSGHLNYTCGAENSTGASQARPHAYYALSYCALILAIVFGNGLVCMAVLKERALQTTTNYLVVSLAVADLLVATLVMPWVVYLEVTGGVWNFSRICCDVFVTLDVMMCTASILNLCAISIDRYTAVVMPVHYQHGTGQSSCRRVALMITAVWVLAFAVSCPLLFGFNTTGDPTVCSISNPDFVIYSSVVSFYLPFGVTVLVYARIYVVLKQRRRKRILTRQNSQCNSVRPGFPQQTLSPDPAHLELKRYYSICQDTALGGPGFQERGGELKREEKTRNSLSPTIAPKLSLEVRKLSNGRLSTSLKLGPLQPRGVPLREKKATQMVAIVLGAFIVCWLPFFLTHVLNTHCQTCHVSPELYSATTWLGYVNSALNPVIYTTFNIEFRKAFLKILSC
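Agonist-mode cell screen: cells plated at 1500/well and incubated overnight at 37 °C, then exposed to library compounds for 90 min at 37 °C. Detection reagent was added for 30–60 min at room temperature, and luminescence was read.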
TRPML1 agonist – agonists of human TRPML1 channel | Q9GZU1 | TRPML1-expressing cells, Ca2+ dye fluorescence, FDSS | activation, % (no concentration beside the values) | hit rate 0.12% among 410,000 | AID 624414; in the data active = activation above about 50%; inconclusive = mostly about 30% to 49%
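In this qHTS format, compounds were pin-transferred onto Ca8-dye-loaded TRPML1-DL cells induced with Tet overnight, and intracellular Ca2+ fluorescence was recorded kinetically for 110 s after a 10 s baseline. A subsequent 4uM final 54-4 (EC80) addition followed by a second 110 s read served as the antagonist phase.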
D3 antag – blocks the human D3 dopamine receptor; P35462; hit rate 2.5% among 360,000; AID 652054; D3R cells, DiscoveRx beta-arrestin luminescence, antagonist mode; active compounds read low; max response, negative = inhibition, %; in the data active = max response below about -50%; inconclusive = no clear call, values can overlap the other calls
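Cells plated overnight at 1500 cells/well, then exposed to library compounds with dopamine controls for 90 minutes at 37 degrees C. DiscoveRx reagent added for 30–60 minutes at room temperature; luminescence read, quantitative HTS format.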
Numbers stand for hits; – = inactive; ? = inconclusive; · = not tested or not shown; ! = repeats disagree. An excerpt weighted towards active compounds, which were near 2.9% of everything screened.

SMILES	TRPML1 blocker	D3 ag	TRPML1 agonist	D3 antag
COc1cccc(Nc2cc(C)nc3ccccc23)c1	–	–	–	-56
COc1cc(OC)c(/C=C/c2ccncn2)c(OC)c1	·	·	–	·
CC(C)(C)c1cc(-c2nc(N)nc(N)n2)c(O)c(C(C)(C)C)c1	–	48	–	–
Cc1cccc(OCCC(=O)NCC(c2ccccc2)N(C)C)c1 (configuration not stated)	–	–	–	-60
O=C(CSc1ccccn1)Nc1nonc1[N+](=O)[O-]	–	–	–	-70
Cc1ccc(CNC(=O)CN2C(=O)CSc3ccc(S(=O)(=O)N4CCCC4)cc32)cc1	–	–	–	·
N#Cc1c(NC(=O)CSc2ncccn2)oc(-c2ccccc2)c1-c1ccccc1	–	–	–	–
COCCn1c(SCc2cnc(-c3ccccc3)s2)nnc1-c1ccncc1	–	–	–	–
Cc1ccc(C(=O)NCC(=O)OCC(=O)c2ccc3ccccc3c2)cc1	·	·	–	·
COc1cc(C2CC(=O)N(Cc3ccc(F)cc3)c3ccccc3S2)cc(OC)c1OC (configuration not stated)	–	–	–	·
Cc1ccc(C(CNC(=O)C(=O)Nc2ccc3c(c2)OCCO3)N2CCN(C)CC2)cc1 (configuration not stated)	–	–	–	–
O=C(c1ccco1)N1CCN(CCOCCOc2cccc3ccccc23)CC1	–	89	–	–
COc1ccc(NC(=O)C2CCN(C(=O)Nc3ccccc3)CC2)cc1S(=O)(=O)N(C)C	–	–	–	-66.6
CC[C@@H](C)[C@@H](C(=O)N1CCN(C(=O)OC(C)(C)C)CC1)n1cc(CCCCNC(=O)OC(C)(C)C)nn1	–	53	–	–
O=C(OCC(O)C(O)C(O)C(SCc1ccccc1)SCc1ccccc1)c1ccccc1 (configuration not stated)	–	–	–	-67.5
CCN(CC)CCOc1ccccc1OC	–	–	–	–
NCCNC(=O)c1ncsc1-c1cccc(F)c1	–	–	–	-52.4
COC(=O)c1nc(N2CCN(S(=O)(=O)c3ccc(C)cc3)CC2)c2ccccc2n1	·	·	–	·
CCOc1cc2sc(N3CCC(C(=O)Nc4ccccc4Cl)CC3)nc2cc1Br	–	–	–	·
CCc1cccc(C)c1NC(=O)CCn1c(=O)c2cccn2c2ccccc21	–	–	–	·
CCC(=O)Nc1nc2ccccc2n1CCN(CC)CC	–	–	–	–
Cc1cc(C(C)(C)C)ccc1OCCn1ccnc1	–	–	–	-63.6
COc1ccc(C(CNC(=O)CCOc2ccccc2)N(C)C)cc1 (configuration not stated)	–	–	–	-76
CN(C)C(CNC(=O)CCOc1ccccc1)c1ccco1 (configuration not stated)	–	–	–	–
Cc1ccc(S(=O)(=O)N(C)Cc2ccc(C(=O)N/N=C/c3ccc(OC(F)F)cc3OC(F)F)cc2)cc1	–	–	–	–
SMILES	TRPML1 blocker	D3 ag	TRPML1 agonist	D3 antag
C=CCNc1nc(NCc2ccccc2)c(C#N)c2c1CN(C)CC2	–	–	–	-66.2
CC1CCN(CCC(=O)Nc2ccc(F)c(F)c2)CC1	·	–	·	-51
CCOC(=O)c1cc(C)n(CC2CCC(C(=O)Nc3ccc(C(C)=O)cc3)CC2)c1C (configuration not stated)	–	–	–	·
COc1cc(/C=C2\SC(=S)N(NC(=O)c3ccc(O)c(OC)c3)C2=O)ccc1O	–	–	–	-74.9
CCCN(CCC)C(=O)c1nn(C)c2c1CSc1ccc(C)cc1-2	–	–	–	·
Cc1ccc(Cc2c(-c3ccc(F)cc3)nc3cc(C)ccn23)cc1	–	–	–	-68.5
CNS(=O)(=O)c1ccc(CCC(=O)N2CCN(c3ccccc3OC)CC2)cc1	–	36.9	–	–
CCN1CCc2nc(SCC(=O)Nc3ccc(OC)cc3)c(C#N)cc2C1	–	–	–	-70
Cc1ccc(S(=O)(=O)N2CCN(c3nc(-c4cccs4)nc4c3ncn4COC(=O)C(C)(C)C)CC2)cc1	·	·	–	·
CCCCC(c1nnnn1CC1CCCO1)N1CCN(Cc2ccccc2)CC1 (configuration not stated)	–	–	–	-78
CC(C)NC(=O)/C(=C\c1cccc([N+](=O)[O-])c1)NC(=O)c1ccccc1	–	–	–	-107.1
Cc1cccc(N2CCN(C(=O)c3ccncc3)CC2)c1C	–	46.4	–	–
CC1=CC(=C(c2ccc(N)cc2)c2ccc(N)cc2)C=CC1=N	·	–	–	·
COc1ccc(-c2cc3ccc(O)c(CN4CCCC4)c3oc2=O)cc1OC	–	–	–	·
O=C(c1cc(-c2ccc(Br)cc2)n[nH]1)N1CCN(S(=O)(=O)c2ccc(Br)s2)CC1	–	33.8	–	·
CC(C)c1ccc(Nc2ncnc3c2c(-c2ccccc2)cn3-c2ccccc2)cc1	–	–	–	·
O=C(CCN(CCO)Cc1ccccc1)Nc1ccc(Br)cc1	–	–	–	?
CCCCN(CC)CCNC(=O)C1c2cc(OC)c(OC)cc2C(=O)N2CCc3ccccc3C12 (configuration not stated)	–	–	–	-76
O=C(CCC(=O)N1CCOc2ccc(Cl)cc21)NCCCN1CCC(Cc2ccccc2)CC1	–	–	–	-70.6
O=[N+]([O-])c1ccc(C(O)CN2CCN(c3ccccc3)CC2)cc1 (configuration not stated)	–	34.4	–	–
CCc1ccc(NC(=O)Cn2c(=O)n(CCC(=O)NCCc3ccc(Cl)cc3)c(=O)c3ccccc32)cc1	–	–	–	·
CCCN1CNc2c(c(=O)[nH]c(=S)n2CCc2cccc(C)c2)C1	·	·	–	·
CC(C)c1ccccc1OCC(O)CN1CCN(S(=O)(=O)c2ccc([N+](=O)[O-])cc2)CC1 (configuration not stated)	–	–	–	-55
COc1ccc(C(CNC(=O)COc2cccc(C)c2)N2CCCC2)cc1 (configuration not stated)	–	–	–	-75.7
O=c1[nH][nH]c(C(F)(F)F)c1C=Nc1cccc(Cl)c1	–	–	–	–
SMILES	TRPML1 blocker	D3 ag	TRPML1 agonist	D3 antag
CCOc1cc(/C=C2/SC(=S)N(CC3CCCO3)C2=O)ccc1O (configuration not stated)	–	–	–	-63.6
CC1(C(=O)NS(=O)(=O)c2ccccc2OC(F)(F)F)CCN1C(=O)c1ccco1 (configuration not stated)	·	–	–	-59.7
Cc1oc2c(c1C(=O)Nc1ccccc1Br)C1=NCCN1C=N2	–	–	–	·
NC1CCc2ccccc21 (configuration not stated)	·	·	–	·
Cc1ccc(C(c2nnnn2Cc2cccs2)N2CCN(Cc3ccc4c(c3)OCO4)CC2)cc1 (configuration not stated)	–	–	–	-53
O=C(O)c1cccc2c1C(=O)c1ccccc1-2	–	–	–	–
Cc1cc(F)ccc1N1CCC(N2CCN(C(C)C)C(CCO)C2)CC1 (configuration not stated)	–	–	–	-53.2
